Data as given in PubChem BioAssay (NCI).
Compounds without any hit were thinned out: in the full panel of roughly 79,000, 15% have a hit. A number with no mark means an inactive call. Cut-off read from the data, not from the text of the source: active = growth inhibition above about 70%; inactive = the rest.

assay: NCI Yeast Anticancer Drug Screen. Data for the bub3 strain (AID 167); details: S. cerevisiae bub3 mutant strain, at 50.0 µM, hits give high values
Summary of the method: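 Part of a panel of yeast mutants defective in DNA damage repair or cell cycle regulation. Each strain is grown with compound, and inhibition is calculated relative to solvent-treated cultures.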

Compared with CCCC1(CCC)CNC(=O)NC1, CCCCOC(=O)c1cccc(C(=O)OCCCC)n1 is lower in growth inhibition: 1.5% for the first, -11.5% for the second.

Going from CC(C)NC(=O)OCCN=c1c2ccccc2ccc2ccccc12 to Cc1ccccc1C(c1ccccc1)C(CO)CO (stereo unspecified), the growth inhibition falls from 60.1% to -5.4%.

First: C(=C\c1ccc(/C=C/c2ccccc2)nn1)/c1ccccc1
Second: OC1(c2ccccc2)CCCN(Cc2ccccc2)C1 (stereo unspecified)
The growth inhibition of the first is lower: 0.8% for the first, 14.6% for the second.

Compared with COc1ccc(/C=C/C(=O)c2sc(N)nc2C)cc1, COC(=O)c1ccc(/C=C/c2cc(O)ccc2O)cc1 is higher in growth inhibition: 3.95% for the first, 52.5% for the second.

Compared with CC(=O)NCc1cccc[n+]1[O-], CC(=O)NCCSSCCCCS(=O)O is higher in growth inhibition: -6.85% for the first, 6.05% for the second.

Compared with C[C@@H]1CC[C@@H](C)[C@](C)(CCc2ccoc2)C/C=C\C=C/1C(=O)O, CC(C)C1=CC23CCC4C(C)(C(=O)O)CCCC4(C)C2CC1C1C(=O)N(c2ccccc2)C(=O)C13 (stereo unspecified) is lower in growth inhibition: 68.8% for the first, -40% for the second.

Compared with CCN(CC)c1cccc(C(=O)OCCNCC(C)C)c1, CCC[N+](CCC)=c1ccc2nc3c(C)cc(N(CC)CC)cc3sc-2c1 is lower in growth inhibition: 49.1% for the first, -130% for the second.

Compared with O=C(O)CCN1CCSC1=O, CC1CCCC2(CC[N+](C)(CCC[N+](C)(C)C)CC2)C1 (stereo unspecified) is lower in growth inhibition: 2.35% for the first, -41% for the second.
